According to paper PMC5869772, “Quantitative profiling of BATF family proteins/JUNB/IRF hetero-trimers using Spec-seq”:

Experiments:
Assay in all cases: Spec-seq (EMSA and sequencing of bound and unbound bands); 100 nM BATFx-JUNB, 1 uM dsDNA library, 50 mM K acetate, 20 mM Tris-acetate, 10 mM Mg acetate, 100 ug/ml BSA, pH 7.9, 10% glycerol, 30 min on ice; native 9% PAGE at 4 C; low values mean tight binding
Settings in all cases: protein: recombinant;recombinant; tags: N-terminal mCherry-TEV, cleaved off;C-terminal 6His; copies: 1;1; dsDNA, one strand shown
[1] = target: T1, BATF;JUNB (human;human, UniProt Q16520;P17275 1-125;148-347, |)
T1 sequence 1: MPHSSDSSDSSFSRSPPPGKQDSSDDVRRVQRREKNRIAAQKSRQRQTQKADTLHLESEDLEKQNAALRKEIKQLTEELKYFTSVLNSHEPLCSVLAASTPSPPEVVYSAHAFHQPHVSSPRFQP
T1 sequence 2: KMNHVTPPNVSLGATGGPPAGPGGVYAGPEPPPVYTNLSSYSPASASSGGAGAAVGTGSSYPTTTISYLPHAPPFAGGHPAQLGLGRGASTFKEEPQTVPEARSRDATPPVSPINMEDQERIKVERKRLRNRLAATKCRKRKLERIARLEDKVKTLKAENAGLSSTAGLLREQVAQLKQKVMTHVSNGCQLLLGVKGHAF
Method in brief: (§1)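 The protein, at 100 nM, was incubated with 1 μM double-stranded degenerate DNA library for 30 min on ice in NEB Cutsmart buffer with 10% glycerol, then resolved by native 9% PAGE at 4 °C. Excised bound and unbound bands were PCR-barcoded and Illumina-sequenced, and each sequence's relative binding energy in kT is −ln of its bound/unbound read-count ratio.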

[2] = target: T2, BATF2 (bZIP);JUNB (human;human, UniProt Q8N1L9;P17275 1-142;148-347, |)
T2 sequence 1: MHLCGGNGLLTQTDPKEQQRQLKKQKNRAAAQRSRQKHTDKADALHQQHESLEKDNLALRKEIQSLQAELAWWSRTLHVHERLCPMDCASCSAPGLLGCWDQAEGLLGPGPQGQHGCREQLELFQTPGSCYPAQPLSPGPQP
T2 sequence 2: T1 sequence 2
Method in brief: as §1

[3] = target: T3, BATF3;JUNB (human;human, UniProt Q9NR55;P17275 1-127;148-347, |)
T3 sequence 1: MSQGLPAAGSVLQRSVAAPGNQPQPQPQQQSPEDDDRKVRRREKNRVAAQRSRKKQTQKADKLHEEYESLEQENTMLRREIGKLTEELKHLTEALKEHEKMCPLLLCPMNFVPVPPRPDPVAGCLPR
T3 sequence 2: T1 sequence 2
Method in brief: as §1

Q: For “GATAGTCTCATTTTCACCCCGTGAAATGAGTCAATTGTTCCATTACAGTATCTGT”, which binding signal [1] is on record?
A: The binding signal was -0.554 kT.

Q: What about the binding signal [2] of the same sequence?
A: Its binding signal is 0.156 kT.

Q: And the binding signal [3]?
A: The binding signal was -0.486 kT.

Q: For “GATAGTCTCATTTTCACCCCGTGAAAAGACGTCATTGTTCCATTACAGTATCTGT”, which binding signal [1] is on record?
A: The binding signal was -0.231 kT.

Q: What about the binding signal [2] of the same sequence?
A: Its binding signal is -0.0139 kT.

Q: What about the binding signal [3] of the same sequence?
A: The binding signal was -0.682 kT.

Q: How did the binding signal [1] turn out when “GATAGTCTCATTTTCACCCCGTGAAACTGAGTCATTGTTCCATTACAGTATCTGT” was run?
A: The binding signal was -1.39 kT.

Q: What about the binding signal [2] of the same sequence?
A: The binding signal was -0.852 kT.

Q: What about the binding signal [3] of the same sequence?
A: The binding signal was -1.63 kT.

Q: For “GATAGTCTCATTTTCACCCCGTGAAATGAGGCAATTGTTCCATTACAGTATCTGT”, which binding signal [1] is on record?
A: The binding signal was 0.661 kT.

Q: What about the binding signal [2] of the same sequence?
A: The binding signal was 1.12 kT.

Q: What about the binding signal [3] of the same sequence?
A: The binding signal was 0.808 kT.

Q: With “GATAGTCTCATTTTCACCCCGTGAAATGACTCGCTTGTTCCATTACAGTATCTGT” as the sequence, how does the binding signal [1] read?
A: The binding signal was -0.141 kT.

Q: What about the binding signal [2] of the same sequence?
A: The binding signal was 0.667 kT.

Q: And the binding signal [3]?
A: The binding signal was 0.378 kT.

Q: “GATAGTCTCATTTTCACCCCGTGAAATTACTCATTTGTTCCATTACAGTATCTGT” was tested. Which binding signal [1] did it give?
A: The binding signal was -0.755 kT.

Q: And the binding signal [2]?
A: The binding signal was -0.323 kT.

Q: And the binding signal [3]?
A: Its binding signal is -0.827 kT.

Q: How did the binding signal [1] turn out when “GATAGTCTCATTTTCACCCCGTGAAATGTCTCATTTGTTCCATTACAGTATCTGT” was run?
A: Its binding signal is 0.287 kT.

Q: What about the binding signal [2] of the same sequence?
A: The binding signal was 0.93 kT.

Q: And the binding signal [3]?
A: Its binding signal is 0.725 kT.

Q: “GATAGTCTCATTTTCACCCCGTGAAATGACTGAGTTGTTCCATTACAGTATCTGT” was tested. Which binding signal [1] did it give?
A: The binding signal was -0.132 kT.

Q: What about the binding signal [2] of the same sequence?
A: The binding signal was 0.387 kT.

Q: And the binding signal [3]?
A: The binding signal was 0.26 kT.

Q: For “GATAGTCTCATTTTCACCCCGTGAAATGAGTCTATTGTTCCATTACAGTATCTGT”, which binding signal [1] is on record?
A: Its binding signal is -0.119 kT.

Q: And the binding signal [2]?
A: The binding signal was 1.33 kT.

Q: And the binding signal [3]?
A: The binding signal was 0.647 kT.

Q: Which results are given for “GATAGTCTCATTTTCACCCCGTGAAATGAGTCTTTTGTTCCATTACAGTATCTGT”?
A: binding signal [1]: 0.0504 kT; binding signal [2]: 1.04 kT; binding signal [3]: 0.768 kT

Q: “GATAGTCTCATTTTCACCCCGTGAAATGACCTCATTGTTCCATTACAGTATCTGT” was tested. Which binding signal [1] did it give?
A: The binding signal was -0.305 kT.

Q: What about the binding signal [2] of the same sequence?
A: Its binding signal is 0.217 kT.

Q: What about the binding signal [3] of the same sequence?
A: The binding signal was -0.817 kT.

Q: With “GATAGTCTCATTTTCACCCCGTGAAAATCAGTCATTGTTCCATTACAGTATCTGT” as the sequence, how does the binding signal [1] read?
A: The binding signal was -0.547 kT.

Q: What about the binding signal [2] of the same sequence?
A: Its binding signal is 0.0501 kT.

Q: And the binding signal [3]?
A: The binding signal was -0.272 kT.

Q: Which binding signal [1] does the source give for “GATAGTCTCATTTTCACCCCGTGAAACGACTCATTTGTTCCATTACAGTATCTGT” here?
A: The binding signal was -0.317 kT.

Q: And the binding signal [2]?
A: The binding signal was 0.616 kT.

Q: And the binding signal [3]?
A: Its binding signal is 0.267 kT.

Q: How did the binding signal [1] turn out when “GATAGTCTCATTTTCACCCCGTGAAATGAGTCACTTGTTCCATTACAGTATCTGT” was run?
A: The binding signal was -0.822 kT.

Q: And the binding signal [2]?
A: Its binding signal is -0.342 kT.

Q: What about the binding signal [3] of the same sequence?
A: Its binding signal is -1.03 kT.

Q: What does the source list for “GATAGTCTCATTTTCACCCCGTGAAATGACTCCATTGTTCCATTACAGTATCTGT”?
A: binding signal [1]: -0.151 kT; binding signal [2]: 0.566 kT; binding signal [3]: 0.168 kT

Q: With “GATAGTCTCATTTTCACCCCGTGAAATGAGGCATTTGTTCCATTACAGTATCTGT” as the sequence, how does the binding signal [1] read?
A: Its binding signal is 0.568 kT.

Q: What about the binding signal [2] of the same sequence?
A: Its binding signal is 1.08 kT.

Q: What about the binding signal [3] of the same sequence?
A: Its binding signal is 0.744 kT.

Q: With “GATAGTCTCATTTTCACCCCGTGAAAGGACGTCATTGTTCCATTACAGTATCTGT” as the sequence, how does the binding signal [1] read?
A: Its binding signal is -0.227 kT.

Q: What about the binding signal [2] of the same sequence?
A: Its binding signal is 0.108 kT.

Q: What about the binding signal [3] of the same sequence?
A: Its binding signal is -0.474 kT.

Q: What does the source list for “GATAGTCTCATTTTCACCCCGTGAAATGAATCATTTGTTCCATTACAGTATCTGT”?
A: binding signal [1]: -0.738 kT; binding signal [2]: -0.323 kT; binding signal [3]: -0.732 kT

Q: Which binding signal [1] does the source give for “GATAGTCTCATTTTCACCCCGTGAAATGACCCAGTTGTTCCATTACAGTATCTGT” here?
A: Its binding signal is 0.583 kT.

Q: What about the binding signal [2] of the same sequence?
A: The binding signal was 1.09 kT.

Q: What about the binding signal [3] of the same sequence?
A: The binding signal was 1.02 kT.

Q: With “GATAGTCTCATTTTCACCCCGTGAAATGACGGCATTGTTCCATTACAGTATCTGT” as the sequence, how does the binding signal [1] read?
A: The binding signal was -0.148 kT.

Q: What about the binding signal [2] of the same sequence?
A: Its binding signal is 0.419 kT.

Q: What about the binding signal [3] of the same sequence?
A: The binding signal was -0.439 kT.

Q: Which binding signal [1] does the source give for “GATAGTCTCATTTTCACCCCGTGAAATGACGCACTTGTTCCATTACAGTATCTGT” here?
A: The binding signal was -0.31 kT.

Q: What about the binding signal [2] of the same sequence?
A: The binding signal was 0.227 kT.

Q: And the binding signal [3]?
A: The binding signal was -0.203 kT.

Q: With “GATAGTCTCATTTTCACCCCGTGAAATGAGTTAGTTGTTCCATTACAGTATCTGT” as the sequence, how does the binding signal [1] read?
A: Its binding signal is 0.169 kT.

Q: And the binding signal [2]?
A: Its binding signal is 0.988 kT.

Q: And the binding signal [3]?
A: Its binding signal is 0.772 kT.

Q: With “GATAGTCTCATTTTCACCCCGTGAAATGAGTTAATTGTTCCATTACAGTATCTGT” as the sequence, how does the binding signal [1] read?
A: The binding signal was 0.138 kT.

Q: And the binding signal [2]?
A: Its binding signal is 0.697 kT.

Q: And the binding signal [3]?
A: Its binding signal is 0.279 kT.

Q: How did the binding signal [1] turn out when “GATAGTCTCATTTTCACCCCGTGAAATGAAGTCATTGTTCCATTACAGTATCTGT” was run?
A: Its binding signal is -0.461 kT.

Q: And the binding signal [2]?
A: The binding signal was 0.0362 kT.

Q: And the binding signal [3]?
A: Its binding signal is -0.997 kT.

Q: What does the source list for “GATAGTCTCATTTTCACCCCGTGAAATGACACATTTGTTCCATTACAGTATCTGT”?
A: binding signal [1]: -0.137 kT; binding signal [2]: 0.424 kT; binding signal [3]: 0.0792 kT

Q: Which results are given for “GATAGTCTCATTTTCACCCCGTGAAATGACGTTATTGTTCCATTACAGTATCTGT”?
A: binding signal [1]: -0.288 kT; binding signal [2]: 0.0695 kT; binding signal [3]: -0.68 kT

Q: With “GATAGTCTCATTTTCACCCCGTGAAATGTCGTCATTGTTCCATTACAGTATCTGT” as the sequence, how does the binding signal [1] read?
A: Its binding signal is -0.357 kT.

Q: And the binding signal [2]?
A: Its binding signal is -0.113 kT.

Q: And the binding signal [3]?
A: The binding signal was -0.976 kT.

Q: Which results are given for “GATAGTCTCATTTTCACCCCGTGAAATGACTAACTTGTTCCATTACAGTATCTGT”?
A: binding signal [1]: -0.35 kT; binding signal [2]: 0.462 kT; binding signal [3]: 0.0773 kT

Q: Which binding signal [1] does the source give for “GATAGTCTCATTTTCACCCCGTGAAATGAGTAACTTGTTCCATTACAGTATCTGT” here?
A: Its binding signal is -0.237 kT.

Q: What about the binding signal [2] of the same sequence?
A: The binding signal was 0.714 kT.

Q: And the binding signal [3]?
A: Its binding signal is 0.295 kT.

Q: “GATAGTCTCATTTTCACCCCGTGAAATGACACAATTGTTCCATTACAGTATCTGT” was tested. Which binding signal [1] did it give?
A: Its binding signal is 0.0803 kT.

Q: And the binding signal [2]?
A: Its binding signal is 0.413 kT.

Q: And the binding signal [3]?
A: Its binding signal is -0.063 kT.

Q: How did the binding signal [1] turn out when “GATAGTCTCATTTTCACCCCGTGAAATGAGTCGTTTGTTCCATTACAGTATCTGT” was run?
A: Its binding signal is -0.00852 kT.

Q: And the binding signal [2]?
A: Its binding signal is 0.968 kT.

Q: What about the binding signal [3] of the same sequence?
A: The binding signal was 0.536 kT.

Q: Which results are given for “GATAGTCTCATTTTCACCCCGTGAAATAACGTCATTGTTCCATTACAGTATCTGT”?
A: binding signal [1]: -0.467 kT; binding signal [2]: -0.287 kT; binding signal [3]: -1.09 kT
